Screening results: PubChem, Broad Institute
Sampled rows, rich in hits. Any-hit rate of the full collection: about 2.4%.
miR122 inh: miR-122 inhibition in Huh7 cells. Huh7 miR-122 Renilla luciferase sensor, 48 h; neutral wells = 0, positive control = 100. activation (reporter increase), % at 12.5 µM. 340,000 tested, 0.3% active. AID 602342;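 active = mean replicate activation score at least 90 and every replicate individually at or above 90; inconclusive = only one of the two criteria met; inactive = neither criterion met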;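 also: higher luciferase means less miR-122 activity so hits act as miR-122 inhibitors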
Wnt bcat act: Wnt/beta-catenin pathway activation; 300,000 tested, 1.2% active; activation, % at 9.35 µM; Wnt/beta-catenin reporter cell assay, activator, plate reader; in the data active = activation above about 30%, passing the limit was not always enough; inconclusive = no clear call, values can overlap the other calls;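 also: 0% = neutral control wells and 100% = positive control wells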
MITF act: MITF TRPM1 promoter activation in melanoma cells; SK-MEL-5 TRPM1-promoter luciferase, 24 h; % of positive control, neutral wells = 0; activation, % at 12.5 µM; 300,000 tested, 0.75% active; AID 588334;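 active = mean activation of at least 80% with every replicate also reaching 80%; inconclusive = mean reaches 80% but some replicate falls short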;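 also: 0% = neutral control wells and 100% = parthenolide positive control wells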
DYRK1A inh: blocks rat Dyrk1A kinase activity. Q63470. ADP-Glo luminescence, NFATc1 peptide. inhibition, % at 12.5 µM. 310,000 tested, 0.43% active. AID 504441;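 also: plate controls were vehicle with enzyme for no effect and no enzyme for full effect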
NSD2 inh: blocks human histone methyltransferase NSD2; inhibition, % at 12.5 µM; O96028; AID 743445; NSD2 peptide methylation, AlphaScreen, 120 min; 310,000 tested, 0.54% active
GSIS activator: primary screen for activators of insulin secretion dependent on glucose, INS-1E cells, GLuc reporter luminescence; INS-1E GLuc reporter insulin secretion, 2-3 h; activation, % at 16.6 µM; 370,000 tested, 0.61% active; AID 743287;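 active = lowest replicate activation of at least 40%, so every replicate reaches that level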;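 also: 0% = median of neutral control wells and 100% = median of IBMX positive control wells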
Starred values were filed as active, the others as inactive; u = inconclusive; x = no result given; ! = not confirmed by another sample; [ ] = dose if it differs, or a comment. Rule as the data show it, unless noted: active = inhibition above about 50%; inactive = the rest.

SMILES	miR122 inh	Wnt bcat act	MITF act	DYRK1A inh	NSD2 inh	GSIS activator
Cc1nc(-c2noc(-c3ccccc3Cl)n2)c(C(F)(F)F)o1	-6.2	-1.9	83.1*	-0.2	-2.1	18.0
C=CCOc1nc2c(c(=O)n(C)c(=O)n2C)n1Cc1ccccc1	x	-3.9	x	-1.8	0.0	3.5
Cc1ccccc1S(=O)(=O)N1CCCCN2[C@H](CO)[C@@H](c3ccc(-c4ccccc4)cc3)[C@@H]2C1	6.5[16.7 µM]	x	x	x	x	x
C[C@H]1CN([C@@H](C)CO)C(=O)c2cc(C3=CCCCC3)cnc2O[C@@H]1CN(C)Cc1cccnc1	-21.7[16.7 µM]	x	x	x	x	36.8
CC(=O)N/N=C\c1ccccc1OC/C=C/c1ccccc1	-6.4	41.6*	u	1.2	-1.3	3.8
CCN1CCN(CCNC(=O)c2ccc3c(c2)N(Cc2ccc(F)cc2)C(=O)/C(=C/c2ccccc2)S3)CC1	4.3	2.1	-90.8	1.0	-0.6	102.3*
CCCC(=O)c1c(NCCO)cc(C)oc1=O	x	-1.6	-8.9	0.9	-0.7	14.1
CCCCCc1ccc(OCCCC[n+]2ccc(C)cc2)c(CCCCC)c1	x	-4.7	-100.3	1.5	3.0	109.4*
O=C(C[C@@H]1CC[C@@H](NC(=O)c2ccc(F)cc2)[C@@H](CO)O1)NCc1ccncn1	x	x	x	x	x	4.0
CCn1nccc1C(=O)Nc1ccc(Cl)cn1	7.1	21.1	45.8	-1.2	-0.4	x
Cc1ccc(N=Cc2sc(O)c3ccccc23)c(C)c1	-0.7	0.0	x	12.4	-0.5	x
Cc1cc(C)nc(NC(=O)/C=C/c2ccc(Cl)cc2Cl)c1	-4.8	x	88.1*	-0.6	1.4	x
Cc1ccccc1-c1cnc2c(c1)C(=O)N([C@H](C)CO)C[C@H](C)[C@H](CN(C)C(=O)CN(C)C)O2	2.2[16.7 µM]	x	x	x	x	17.4
COc1cc(OC)c(OC)cc1CCC(C)NCCC(c1ccccc1)c1ccccc1 (stereo not drawn)	-22.9	-5.4	-49.1	-1.0	70.7*	-15.4
O=C(C[C@@H]1CC[C@H]2[C@@H](COC[C@@H](O)CN2C(=O)c2cnccn2)O1)NCc1ccc(Oc2ccccc2)cc1	7.6[16.7 µM]	x	x	x	x	1.2
O=[N+]([O-])c1cc(Cl)ccc1-c1nc(-c2ccncc2)no1	x	7.1	-1.2	-0.1	-1.5	-2.5
CCNc1nc(NC(C)(C)C)nc(N(CC)n2cnnc2)n1	-7.0	-1.2	7.7	4.0	-3.7	x
CCOc1cccc(C(=O)Nc2ccc3c(c2)OCCO3)c1	5.4	41.8*	x	0.1	21.4	26.8
CCCCCCCCOC(=O)c1nc(Cl)c(Cl)c(N)c1Cl	-4.6	-0.6	-10.1	-8.9	-3.1	60.2*
O=[N+]([O-])/C(=C\Nc1ccccc1)S(=O)(=O)c1ccccc1	9.1	x	-2.3	2.8	1.9	52.4*
O=C(c1ccc(F)cc1)c1ccc(N2CCCCC2)cc1	-1.1	39.8*	103.0*	-1.5	-3.3	-10.7
C[C@@H]1CN([C@H](C)CO)C(=O)c2cc(NC(=O)Cc3cn(C)c4ccccc34)ccc2O[C@H]1CN(C)C(=O)Nc1ccc(F)cc1	0.6[16.7 µM]	x	x	x	x	-4.5
CC(C)NC(=O)N(C)C[C@H]1Oc2ccc(NC(=O)CCCN(C)C)cc2C(=O)N([C@@H](C)CO)C[C@H]1C	4.7[16.7 µM]	x	x	x	x	27.4
O=C(c1ccco1)N1CCN(S(=O)(=O)Cc2ccc(Cl)cc2)CC1	x	41.5*	3.5	3.8	-4.3	x
CCc1nnc(NC(=O)c2ccc(S(=O)(=O)N(CC)Cc3ccccc3)cc2)o1	22.8	x	-9.7	-5.3	4.6	x
SMILES	miR122 inh	Wnt bcat act	MITF act	DYRK1A inh	NSD2 inh	GSIS activator
O=C(Nc1nccs1)[C@H]1[C@H](CO)[C@H]2Cn3c(cccc3=O)[C@@H]1N2C(=O)C1CCCCC1	x	x	x	x	x	3.2
COc1ccc(CN(C)C[C@@H]2OCCCC[C@@H](C)Oc3ccc(NC(=O)c4ccncc4)cc3C(=O)N([C@@H](C)CO)C[C@@H]2C)cc1	11.2[16.7 µM]	x	x	x	x	-6.2
CC(C)CCNc1nc(N)c([N+](=O)[O-])c(NCCO)n1	-5.4	-1.0	16.5	x	2.5	47.4
COc1ccc(CN(C(=O)c2ccc(-c3ccccc3)[nH]2)C(C(=O)NCC2CCCO2)c2ccc(C)o2)cc1 (stereo not drawn)	230.2*	x	x	4.3	0.2	x
O=C(Nc1ccccc1O)c1ccc(NC(=O)C2CC2)cc1	-7.3	68.5*	49.1	2.7	-2.8	0.9
C[C@H]1CN([C@@H](C)CO)S(=O)(=O)c2ccc(Br)cc2O[C@H]1CN(C)S(=O)(=O)c1ccccc1F	178.6*![16.7 µM]	-0.9	x	x	x	3.2
CCn1nc(C(=O)Nc2ccc(S(=O)(=O)Nc3nccs3)cc2)c2ccccc2c1=O	92.7*	-4.8	-31.6	22.5	1.0	x
Nc1c(C(=O)Nc2ccc3c(c2)OCCO3)nnn1Cc1ccccc1Cl	x	25.2	145.2*	12.8	0.8	-14.6
c1c2c(cc3sc(N4CCCCC4)nc13)OCO2	-5.5	53.8*	-4.2	7.0	x	-10.8
Cc1ccc(-n2nnnc2SCC(=O)NC(=O)Nc2ccc3c(c2)OCCO3)cc1	-3.8	7.5	31.7	1.6	x	-4.3
O=C(NCCc1ccccc1)c1noc2c1CCCCC2	6.5	x	106.6*	-3.3	20.6	19.5
COc1cccc(-c2cc(C(=O)N3CCCCCC3)no2)c1	x	41.0*	x	8.0	x	-34.1
O=C(O)c1cccc(N/N=C/c2sc(N3CCOCC3)nc2-c2ccccc2)c1	1.7	x	38.9	29.5	3.4	41.5*
O=c1c(-c2ccc(F)cc2)coc2c3c(ccc12)OCCO3	-2.2	5.1	133.4*	-2.9	x	x
O[C@@H]1CN(CC2CCCCC2)[C@@H](c2ccccc2)C[C@H]1n1cc(C2CC2)nn1	-3.5	-3.7	x	x	x	-15.8
CCOC(=O)c1cc(NC(=O)c2cnccn2)cc(C(=O)OCC)c1	-12.6	x	0.0	6.5	-0.8	85.8*
COc1cccc2c(SCC(=O)N/N=C/c3ccc(O)c(O)c3)cc(C)nc12	-8.0	-0.3	7.3	-0.8	132.0*	-5.3
CSc1ccc(S(=O)(=O)Nc2ccc(F)cc2)cc1	120.5*	-1.3	-2.6	9.9	0.1	x
C/C(=N\NC(=O)c1cccc(C)c1O)c1ccc(NC(=O)Cc2ccccc2)cc1	0.1	12.8	92.1*	1.5	-1.3	-12.3
O=C(O)c1cccc(CN2C(=O)SC(Nc3ccccc3)C2=O)c1 (stereo not drawn)	5.2	2.8	-4.1	3.6	-2.0	x
Fc1ccc2nc(Nc3nc4cc5c(cc4s3)OCCO5)sc2c1	1.1	x	84.8*	-0.1	-3.1	20.0
CCC(=O)N1CC2(C1)CN(Cc1cccc(OC)c1)[C@@H](CO)c1[nH]c3cc(OC)ccc3c12	x	x	x	x	x	-0.5
COc1ccc(C(=O)Cc2cc3ccccc3oc2=O)cc1	-3.7	10.4	121.2*	-2.3	-0.4	2.4
NNc1nc(-c2ccccc2Cl)nc2sc3c(c12)CCCC3	13.3	45.9*	49.9	0.1	1.5	-25.3
Cc1ccccc1S(=O)(=O)/N=C(/Nc1c(C)n(C)n(-c2ccccc2)c1=O)c1ccccc1	4.2	-2.8	2.2	x	-0.9	-13.3
CN1CCN(C(=O)c2cc(COc3c(F)cccc3F)on2)CC1c1ccccc1 (stereo not drawn)	-1.0	0.6	11.9	-0.2	4.9	-7.8
O=C(c1cccs1)N1CCC2(O)CCCCC2C1c1ccc(F)cc1 (stereo not drawn)	x	-1.3	-9.7	-1.4	20.3	53.8*
O=c1cc(-c2ccccc2F)oc2ccccc12	3.3	47.0*	x	12.9	-2.0	x
COc1ccccc1NC(=O)N1CCCCN2[C@H](C1)[C@H](c1ccc(C#CC3CC3)cc1)[C@@H]2CO	63.4[16.7 µM]	x	x	x	x	x
